Screens as filed in PubChem.
TGFb SMAD3 inh – qHTS for Inhibitors of TGF-b; 410,000 compounds, 1.2% hits; Potency, µM (doses to about 46.1 µM), most hits filed as inhibitors; AID 588855, 2011; HepG2 CAGA-GFP TGF-b/SMAD3 reporter, GFP fluorescence, 18 h; TGF-beta stimulated, 500 pg/mL final; further: nearly all actives have a fitted effect of over 65% in size
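First, reporter cells (HEPG2 CAGA-GFP) rested 2 h at 37 degrees C. Next, compounds were pinned in and TGF-beta added to 500 pg/mL final. After 18 h, GFP was imaged per cell and summed per well.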
S-ASM inh – Inhibitors of Secretory Acid Sphingomyelinase (S-ASM): qHTS; Sphingomyelin phosphodiesterase (Homo sapiens), P17405; placental ASM, HMU-PC fluorogenic substrate, 60 min; Potency, µM (top dose mostly 57.5 µM), usual class: inhibitors; 340,000 compounds, 0.006% hits
Target sequence (P17405 47-631 limits assumed): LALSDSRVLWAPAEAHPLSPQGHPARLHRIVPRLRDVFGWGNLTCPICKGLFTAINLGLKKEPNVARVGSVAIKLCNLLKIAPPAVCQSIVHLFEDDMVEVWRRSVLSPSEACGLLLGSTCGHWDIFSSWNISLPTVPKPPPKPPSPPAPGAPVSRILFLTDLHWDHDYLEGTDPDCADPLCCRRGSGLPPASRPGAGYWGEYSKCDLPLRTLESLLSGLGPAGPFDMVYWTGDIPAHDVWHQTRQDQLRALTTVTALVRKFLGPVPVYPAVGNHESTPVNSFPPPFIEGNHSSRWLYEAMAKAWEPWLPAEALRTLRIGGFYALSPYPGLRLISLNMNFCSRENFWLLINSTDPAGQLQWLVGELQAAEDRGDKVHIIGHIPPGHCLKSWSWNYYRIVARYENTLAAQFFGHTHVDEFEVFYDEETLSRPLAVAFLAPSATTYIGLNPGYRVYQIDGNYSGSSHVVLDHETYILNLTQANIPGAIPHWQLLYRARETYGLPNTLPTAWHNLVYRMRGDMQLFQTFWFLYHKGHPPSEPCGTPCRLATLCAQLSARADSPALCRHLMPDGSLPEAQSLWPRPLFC
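Fluorescence read-out (Ex 386 nm, Em 447 nm) after stopping the reaction at pH 10. Enzyme: ASM from human placenta; substrate HMU-PC0, 9 uM final; 60 min, 37 °C. Compound preincubation 10 min, ambient temperature.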
IL1B secr inh – qHTS for Inhibitors of Inflammasome Signaling: IL-1-beta AlphaLISA Primary Screen. THP-1 LPS/ATP IL-1B secretion, AlphaLISA, 16 h; stronger effect = lower value. activity change, % at 57.5 µM. 360,000 compounds, 4.7% hits. AID 743279, 2014; in the data active means activity change below about -50%; inconclusive means mostly about -30% to -49%
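Secreted IL-1B measured by AlphaLISA bead assay after 16 h compound exposure of THP-1 cells; compounds (final up to 57.5 uM) added 1 h before LPS (250 ng/mL) and ATP (1.25 mM) stimulation; lower signal means less secretion.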
DT40 TDP1 no CPT – qHTS for Inhibitors of human tyrosyl-DNA phosphodiesterase 1 (TDP1): qHTS in cells in absence of CPT. DT40 Tdp1-/- hTDP1 cells, no CPT, ATP luminescence, 48 h. Potency, µM (top dose mostly 46.2 µM), hits mostly inhibitors. 420,000 compounds, 15% hits. AID 686978, 2013; further: nearly all actives have a fitted effect of over 55% in size
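Chicken DT40 Tdp1-/- cells stably complemented with human TDP1 were seeded at 400 cells/well with DMSO in place of 20 nM camptothecin. After compound pinning, cells grew at least 48 hr at 37 °C; viability read by CellTiter-Glo luminescence.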
TDP1 cell CPT – qHTS for Inhibitors of human tyrosyl-DNA phosphodiesterase 1 (TDP1): qHTS in cells in presence of CPT | chicken DT40 Tdp1-/-;hTDP1 cells + 20 nM CPT, ATP luminescence, 48 h | Potency, µM (doses to about 46.2 µM), usual class: inhibitors | 420,000 compounds, 12% hits | AID 686979, 2013; further: nearly all actives have a fitted effect of over 55% in size
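Chicken DT40 Tdp1-/- cells complemented with human TDP1, 400 cells/well, exposed to compounds plus 20 nM camptothecin for at least 48 h at 37 C; viability read as ATP content by CellTiter-Glo luminescence.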
HepG2 tox – qHTS for Inhibitors of TGF-b: Cytotox Counterscreen; HepG2 CAGA-GFP viability, ATP luminescence, 18 h; Potency, µM (series often up to 46.1 µM), actives largely listed as cytotoxic; 410,000 compounds, 0.76% hits
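HepG2 CAGA-GFP cells (1000/well, DMEM with 1% FBS) received compound, then TGF-beta at 500 pg/mL final, and were incubated 18 hours at 37 degrees C. Viability was read by CellTiter-Glo luminescence. Media-only wells were set as complete cell-killing and DMSO as no toxicity.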
Hits are given with their value; – = inactive; ? = inconclusive; · = not tested or not shown; ! = a repeat was not active. Shown are actives, neighbours in structure and some others; about 19% of the full set was active somewhere. Unless noted, the call rests on the fitted dose curve; in most records, active means well fitted curve in the direction sought with a large enough effect; inconclusive means small, poorly fitted or top-dose-only effect, or another doubt; inactive means no such curve, though single readings can be large; an effect the other way counts as inactive or inconclusive.

SMILES	TGFb SMAD3 inh	S-ASM inh	IL1B secr inh	DT40 TDP1 no CPT	TDP1 cell CPT	HepG2 tox
Cc1ccccc1-c1nc(CS(=O)CC(=O)N2CCN(c3cc(Cl)ccc3C)CC2)c(C)o1 (stereo unspecified)	?	·	·	13µM	16µM	–
Cc1ccc(C2(O)CCN3CCCCC32)cc1 (stereo unspecified)	–	–	–	–	–	–
Cc1cccc(C(O)(C(=O)O)c2ccccc2)c1 (stereo unspecified)	–	–	–	–	–	–
COc1ccc(C2=NCC(=S)Nc3ccc(Cl)cc32)cc1Cl	–	–	–	21µM	?	–
Cc1cccn2c(=O)c3cc(C(=O)N4CCC5(CC4)OCCO5)n(C)c3nc12	?	–	–	1.3µM	1.16µM	–
CCC1(C)OC(c2ccccc2)=C/C(=C/C=C2C(=O)NC(=O)NC2=O)O1 (stereo unspecified)	–	–	–	?	?	–
COc1ccc2[nH]cc(CCN=C(NC(=O)c3ccccc3OC)Nc3nc(C)cc(C)n3)c2c1	?	·	·	·	·	–
CCN1CCC(O)(c2ccccc2)C(C(=O)c2ccccc2)C1 (stereo unspecified)	?	–	–	4.1µM	2.6µM	–
C[C@]12CCC3[C@@H](CC[C@H]4C[C@@H](O)CC[C@]34C)C1CCC2=O (stereo partly specified)	–	–	–	?	?	–
Cc1ccc2oc(=O)n(CCC(=O)Nc3ccc(N4CCOCC4)cc3)c2c1	–	·	–	?	–	–
CN1[C@H](CC(=O)c2ccccc2)CCC[C@H]1C[C@@H](O)c1ccccc1	·	·	·	–	–	·
O=S(=O)(c1cc(Cl)cc(Cl)c1)N1Cc2cc(-c3ccccc3)ccc2-n2nncc2C1	–	·	–	?	?	–
CCCOP(=O)(OCCC)C1(Nc2ccc(C)cc2)CCCCC1	–	–	–	?	–	–
O=c1[nH]cc(N(CCCl)CCCl)c(=O)[nH]1	·	·	·	–	–	·
C[C@]12CCC3C(CC[C@H]4CC(O)CC[C@]34C)C1CC/C2=N/NC(=O)c1ccncc1 (stereo partly specified)	–	–	–	23.1µM	25.9µM	–
CC[C@@]1(O)C(=O)OCc2c1cc1n(c2=O)Cc2cc3ccccc3nc2-1	–	·	·	0.0891µM!	0.0794µM	–
COc1cc(C(c2c(C)[nH]n(-c3ccccc3)c2=O)c2c(C)[nH]n(-c3ccccc3)c2=O)cc(OC)c1OC	?	–	-78.1	?	–	–
CCN1C[C@]2(CO)CC[C@H](OC)[C@@]34C5C[C@H]6[C@H](OC)C5[C@](O)(C[C@H]6OC)[C@@H](C(OC)C23)[C@@H]14 (stereo partly specified)	–	–	–	–	–	–
COc1ccc(-c2ccc3c(c2)CN(C(=S)NCCc2ccccc2)Cc2cnnn2-3)cc1	?	·	–	?	?	–
Cc1ccc(C2CC3CCC(C2)N3Cc2ccccc2F)cc1 (stereo unspecified)	–	–	-85	?	?	–
COc1ccc(S(=O)(=O)N2CCN(C(=O)c3ccc(COc4ccccc4)o3)CC2)cc1	–	·	–	?	?	–
CC[C@@]1(O)C(=O)OCc2c1cc1n(c2=O)Cc2cc3c(NC(=O)CN)cccc3nc2-1	?	–	?	0.411µM	0.231µM	–
COc1ccc(NC(=O)Nc2ccc3c(c2)C(=O)N([C@H](C)CO)C[C@H](C)[C@@H](CN(C)S(=O)(=O)c2ccc(OC)cc2)O3)cc1	–	–	–	?	?	–
CN(C)C(=O)Oc1ccc(Cl)c2cccnc12	–	–	–	–	–	–
COc1cc(N)c(Cl)cc1C(=O)NC1CN2CCC1CC2 (stereo unspecified)	·	·	·	–	–	·
O=C(NN=Cc1ccc(N(CCCl)CCCl)cc1)C(=O)c1c[nH]c2ccccc12	–	?	–	15µM	21µM	–
Cc1ccc(-c2nc3ccccc3c(=O)n2-c2cccc(O)c2)cc1	–	–	–	8.2µM	2.3µM	–
C[C@H](CO)N1C[C@H](C)[C@H](CN(C)C(=O)N[C@H](C)c2ccccc2)OCc2ccccc2-c2c(n(C)c3ccccc23)C1=O	–	·	–	16µM	23µM	–
